Data published in PubChem BioAssay (Tox21).
Unmarked numbers belong to inactive results. Records with an inconclusive call do not appear. Where a call stands in place of a potency, no number is given. Active and inactive are the calls of the source. Unless noted, calls come from the whole dose curve; as a rule, active = well fitted curve in the direction sought with a large enough effect in the repeat runs; inconclusive = weak or mixed curves; inactive = no such curve, though single readings can be large; an effect the other way counts as inactive or inconclusive.

Assays:
[1] = qHTS assay to identify small molecule agonists of the estrogen receptor alpha (ER-alpha) signaling pathway in the presence of an antagonist - cell viability counter screen (AID 1259386);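 note: series mostly up to about 92 µM; cells exposed to compounds for 22 h at 37 °C before the viability read; nearly all actives have a fitted effect of over 30% in size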
Procedure, shortened: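 ICI-182,780 at 10.0nM final accompanies the compound titration (15 concentrations, 22hr, 37C) on VM7Luc4E2 cells. The CellTiter-Fluor fluorescence readout runs in the same wells as the luciferase assay.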

[2] = target: Progesterone receptor (Homo sapiens) (UniProt P06401); test: qHTS assay to identify small molecule agonists of the progesterone receptor (PR) signaling pathway (AID 1346784; calls by dose curve; note: nearly all actives have a fitted effect of over 30% in size)
Chain of Progesterone receptor (Homo sapiens) (P06401 whole entry, looked up): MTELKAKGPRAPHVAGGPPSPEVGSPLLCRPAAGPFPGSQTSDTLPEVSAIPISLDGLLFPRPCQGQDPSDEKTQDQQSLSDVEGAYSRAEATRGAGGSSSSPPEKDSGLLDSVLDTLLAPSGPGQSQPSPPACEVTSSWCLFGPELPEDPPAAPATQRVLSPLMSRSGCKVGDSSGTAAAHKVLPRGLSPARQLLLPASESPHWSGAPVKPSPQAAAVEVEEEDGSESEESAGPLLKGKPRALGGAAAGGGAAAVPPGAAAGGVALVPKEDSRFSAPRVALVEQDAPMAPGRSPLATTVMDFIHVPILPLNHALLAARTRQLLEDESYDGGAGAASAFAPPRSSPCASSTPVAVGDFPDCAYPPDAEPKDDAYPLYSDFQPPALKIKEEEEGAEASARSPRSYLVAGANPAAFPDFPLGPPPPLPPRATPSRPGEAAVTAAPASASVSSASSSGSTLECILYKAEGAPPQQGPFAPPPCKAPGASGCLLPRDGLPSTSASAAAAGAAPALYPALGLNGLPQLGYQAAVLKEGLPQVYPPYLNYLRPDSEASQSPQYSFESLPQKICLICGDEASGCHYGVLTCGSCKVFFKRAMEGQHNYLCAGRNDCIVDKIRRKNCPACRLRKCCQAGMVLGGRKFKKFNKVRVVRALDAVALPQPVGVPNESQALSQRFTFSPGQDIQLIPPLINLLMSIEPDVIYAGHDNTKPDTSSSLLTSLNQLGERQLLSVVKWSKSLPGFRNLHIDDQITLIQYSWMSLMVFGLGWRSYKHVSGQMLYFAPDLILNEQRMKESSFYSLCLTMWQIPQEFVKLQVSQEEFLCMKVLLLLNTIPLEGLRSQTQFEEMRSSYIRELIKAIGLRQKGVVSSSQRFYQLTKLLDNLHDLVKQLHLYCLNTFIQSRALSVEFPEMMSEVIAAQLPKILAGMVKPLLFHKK
Procedure, shortened: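 Agonist mode, quantitative HTS format in a HEK 293T line expressing a UAS-controlled beta-lactamase reporter; 16 hr compound exposure at 37C in 2% charcoal-stripped FBS, then LiveBLAzer B/G FRET fluorescence.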

[3] = target: Progesterone receptor (Homo sapiens) (UniProt P06401); test: qHTS assay to identify small molecule antagonists of the progesterone receptor (PR) signaling pathway (AID 1346795; active = well fitted inhibition curve with a large enough effect in the signal ratio in the repeat runs, not every such curve was filed as active; the % refers to the signal ratio; note: potency is the fitted concentration of half-maximal effect)
Procedure, shortened: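 HEK293T PR-UAS-bla reporter cells in charcoal-stripped serum (2%) received compound after a 6 hr settling period, followed by R5020 agonist at 1 nM final; 16 hr incubation preceded the FRET substrate step and fluorescence measurement.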

[4] = qHTS assay to identify small molecule antagonists of the progesterone receptor (PR) signaling pathway - cell viability counter screen (AID 1346798); note: nearly all actives have a fitted effect of over 50% in size; note: potency is the fitted concentration of half-maximal effect
Procedure, shortened: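 Same-well multiplex: after 16 hr at 37C with compound and R5020 stimulation, HEK293T cells carrying a UAS-bla reporter received LiveBLAzer substrate (2 hr RT), then CellTiter-Glo (30 min RT) for luminescent viability.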

[5] = qHTS assay to identify small molecule agonists of the progesterone receptor (PR) signaling pathway - cell viability counter screen (AID 1346799; calls by dose curve; note: nearly all actives have a fitted effect of over 45% in size)
Procedure, shortened: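 Counter screen for cytotoxicity: compound-treated PR-UAS-bla HEK293T cells (16 hr, 37C, 5% CO2) were assayed with CellTiter-Glo, luminescence measured after 30 min at room temperature.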

[6] = qHTS assay to identify small molecule antagonists of the TGF-beta/Smad signaling pathway - cell viability counter screen (AID 1346824); note: nearly all actives have a fitted effect of over 50% in size
Procedure, shortened: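 Cytotoxicity counter-screen run in the same wells as the beta-lactamase Smad reporter read: CellTiter-Glo luminescence after 30 min at room temperature. HEK 293T SBE-bla cells had 5 hr compound exposure at 37 C with TGF-beta1 (0.25 ng/mL stock).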

[7] = qHTS assay to identify small molecule agonists of the TGF-beta/Smad signaling pathway - cell viability counter screen (AID 1346829); note: top concentration of the series differs between compounds; nearly all actives have a fitted effect of over 45% in size
Procedure, shortened: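 Here the cytotoxicity of library compounds is measured in SBE-bla HEK 293T cells treated for 5 hr, using CellTiter-Glo added to wells already read for the beta-lactamase reporter.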

[8] = qHTS assay to identify small molecule agonists of the TGF-beta/Smad signaling pathway (AID 1346859; active = well fitted activation curve with a large enough effect in the signal ratio in the repeat runs, not every such curve was filed as active; the % refers to the signal ratio; note: series mostly up to about 77 µM)
Procedure, shortened: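 Smad-responsive beta-lactamase reporter cells (HEK 293T) received compounds from DMSO stocks after overnight attachment, were incubated 5 hr, then treated 2 hr with FRET substrate before dual-emission fluorescence measurement (405 nm excitation).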

[9] = target: Thyrotropin-releasing hormone receptor (Homo sapiens) (UniProt P34981); test: qHTS assay to identify small molecule antagonists of the thyrotropin-releasing hormone receptor (TRHR) signaling pathway (AID 1346877; active = well fitted inhibition curve with a large enough effect in the repeat runs, not every such curve was filed as active; note: series mostly up to about 51 µM)
Chain of Thyrotropin-releasing hormone receptor (Homo sapiens) (P34981 whole entry, looked up): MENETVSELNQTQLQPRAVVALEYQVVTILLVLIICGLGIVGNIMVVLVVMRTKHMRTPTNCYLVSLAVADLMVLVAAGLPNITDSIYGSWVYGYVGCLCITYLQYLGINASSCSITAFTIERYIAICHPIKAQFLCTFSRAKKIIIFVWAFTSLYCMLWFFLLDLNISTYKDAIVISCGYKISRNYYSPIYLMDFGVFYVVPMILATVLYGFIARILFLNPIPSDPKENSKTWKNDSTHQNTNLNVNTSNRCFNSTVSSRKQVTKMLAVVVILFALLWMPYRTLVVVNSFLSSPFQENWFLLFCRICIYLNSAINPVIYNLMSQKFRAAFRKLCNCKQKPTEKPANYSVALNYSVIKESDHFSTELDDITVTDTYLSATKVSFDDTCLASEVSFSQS
Procedure, shortened: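 Screening used HEK293 cells engineered with TRHR, with a brief 5 min room-temperature compound exposure preceding addition of TRH to 1 nM. The read-out was kinetic calcium-dye fluorescence, concentration-response from 15 doses in triplicate.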

[10] = target: Thyrotropin-releasing hormone receptor (Homo sapiens) (UniProt P34981); test: qHTS assay to identify small molecule agonists of the thyrotropin-releasing hormone receptor (TRHR) signaling pathway (AID 1346891; calls by dose curve;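 note: HEK293 cells expressing TRHR with calcium dye readout; series mostly up to about 58 µM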)
Procedure, shortened: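 Agonist-mode calcium mobilisation screen: TRHR-transfected HEK293 cells cultured overnight (18 h), dye-loaded for 2 h at 37 °C, exposed to compounds, and monitored by fluorescence for 3 min.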

[11] = Human pregnane X receptor (PXR) small molecule agonists, qHTS cell viability counter screen (AID 1346977); note: nearly all actives have a fitted effect of over 50% in size
Procedure, shortened: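 Measures live-cell protease fluorescence (CellTiter-Fluor) in PXR-Luc HepG2 cells treated 24hr with compounds at 37C. Cells had 5hr to attach before pin transfer of DMSO solutions.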

[12] = Caspase-3/7 induction in HepG2 cells by small molecules, qHTS assay (AID 1346978); note: nearly all actives have a fitted effect of over 15% in size
Procedure, shortened: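 Caspase-3/7 induction was measured by Caspase-Glo 3/7 luminescence (30 min, room temperature) after a 17 hr compound exposure of wild-type HepG2 cells seeded at 2,000 per well and pre-incubated 5 hr.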

[13] = Caspase-3/7 induction in CHO-K1 cells by small molecules, qHTS cell viability counter screen (AID 1346979); note: nearly all actives have a fitted effect of over 35% in size
Procedure, shortened: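 In the same wells as the caspase read, viability of compound-treated wild-type CHO-K1 cells was assessed using CellTiter-Fluor, added after 16hr at 37C and measured by fluorescence following 1hr further incubation.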

[14] = Caspase-3/7 induction in CHO-K1 cells by small molecules, qHTS assay (AID 1346980); note: nearly all actives have a fitted effect of over 15% in size
Procedure, shortened: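 Luminescent Caspase-Glo 3/7 read (30min, room temperature) quantified apoptosis induction. Cells were wild-type CHO-K1, treated with compound for 17hr at 37 C and 5% CO2.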

[15] = Caspase-3/7 induction in HepG2 cells by small molecules, qHTS cell viability counter screen (AID 1346981); note: series mostly up to about 92 µM; nearly all actives have a fitted effect of over 30% in size
Procedure, shortened: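 Multiplexed with the caspase-3/7 assay: HepG2 cells, 16 hr compound treatment, CellTiter-Fluor viability detection by fluorescence.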

[16] = target: Nuclear receptor subfamily 1 group I member 2 (Homo sapiens) (UniProt O75469); test: Human pregnane X receptor (PXR) small molecule agonists, qHTS assay (AID 1346982); note: nearly all actives have a fitted effect of over 35% in size; note: potency is the fitted concentration of half-maximal effect
Chain of Nuclear receptor subfamily 1 group I member 2 (Homo sapiens) (O75469 whole entry, looked up): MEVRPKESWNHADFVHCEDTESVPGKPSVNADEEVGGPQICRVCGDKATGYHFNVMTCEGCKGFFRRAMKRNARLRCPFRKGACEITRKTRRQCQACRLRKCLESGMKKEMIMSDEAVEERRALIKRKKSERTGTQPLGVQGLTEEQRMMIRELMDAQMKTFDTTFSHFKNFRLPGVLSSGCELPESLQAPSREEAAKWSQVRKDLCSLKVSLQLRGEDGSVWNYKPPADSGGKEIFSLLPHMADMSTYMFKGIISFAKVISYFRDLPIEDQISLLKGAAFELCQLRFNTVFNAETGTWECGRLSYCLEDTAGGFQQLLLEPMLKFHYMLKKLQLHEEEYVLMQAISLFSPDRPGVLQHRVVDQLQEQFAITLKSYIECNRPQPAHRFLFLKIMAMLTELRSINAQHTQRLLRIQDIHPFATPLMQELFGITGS
Procedure, shortened: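 We seeded PXR-Luc HepG2 cells in assay medium containing 5% charcoal-stripped FBS, added compounds 5 hr later, incubated 24 hr, and read luminescence with ONE-Glo reagent.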

[17] = target: Acetylcholinesterase (Homo sapiens) (UniProt P22303); test: Acetylcholinesterase (AChE) small molecule antagonists: colormetric cell-based qHTS assay (AID 1347395; calls by dose curve; note: nearly all actives have a fitted effect of over 30% in size)
Chain of Acetylcholinesterase (Homo sapiens) (P22303 whole entry, looked up): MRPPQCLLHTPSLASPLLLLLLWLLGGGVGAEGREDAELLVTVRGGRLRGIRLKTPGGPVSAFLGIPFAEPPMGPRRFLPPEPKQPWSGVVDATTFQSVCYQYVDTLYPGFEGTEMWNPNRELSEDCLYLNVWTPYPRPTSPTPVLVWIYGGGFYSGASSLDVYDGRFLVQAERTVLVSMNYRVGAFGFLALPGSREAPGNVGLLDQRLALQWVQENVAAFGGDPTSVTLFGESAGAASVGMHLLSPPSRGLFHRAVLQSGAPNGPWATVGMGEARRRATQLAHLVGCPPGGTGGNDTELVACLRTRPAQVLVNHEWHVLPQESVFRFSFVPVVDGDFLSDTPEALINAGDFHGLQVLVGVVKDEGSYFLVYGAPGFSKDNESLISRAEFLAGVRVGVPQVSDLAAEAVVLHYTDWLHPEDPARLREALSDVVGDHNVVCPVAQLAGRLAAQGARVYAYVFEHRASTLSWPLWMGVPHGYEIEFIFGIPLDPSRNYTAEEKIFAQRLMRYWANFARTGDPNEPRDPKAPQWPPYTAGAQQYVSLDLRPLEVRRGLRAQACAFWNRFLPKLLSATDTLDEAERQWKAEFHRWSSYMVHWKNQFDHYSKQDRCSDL
Procedure, shortened: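 Endogenous AChE of human neuroblastoma SH-SY5Y cells was measured with an Ellman-type DTNB/acetylthiocholine mix. Compound pretreatment lasted 30 min at 37 C; substrate reaction ran 90 min at 37 C.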

[18] = target: Acetylcholinesterase (Homo sapiens) (UniProt P22303); test: Acetylcholinesterase (AChE) small molecule antagonists: enzyme-based qHTS assay (AID 1347397; calls by dose curve; note: nearly all actives have a fitted effect of over 55% in size); details: Potency: AChE enzyme activity inhibition
Procedure, shortened: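 Absorbance-based detection of thiocholine with DTNB served as the read-out. Recombinant human AChE was exposed to compound for 30 min at RT before a 10 min RT incubation with acetylthiocholine.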

| SMILES | Potency [1] | Potency [2] | Potency [3] | Potency [4] | Potency [5] | Potency [6] | Potency [7] | outcome [8] | Potency [9] | Potency [10] | Potency [11] | Potency [12] | Potency [13] | Potency [14] | Potency [15] | Potency [16] | Potency [17] | Potency [18] |
| --- | --- | --- | --- | --- | --- | --- | --- | --- | --- | --- | --- | --- | --- | --- | --- | --- | --- | --- |
| O=C(O)CC(Cl)C(=O)O (stereo not drawn) | inactive | inactive | inactive | inactive | inactive | inactive | inactive | inactive | inactive | inactive | inactive | inactive | inactive | inactive | inactive | inactive | inactive | inactive |
| NNC(=O)c1cccnc1 | inactive | inactive | inactive | inactive | inactive | inactive | inactive | inactive | inactive | inactive | inactive | inactive | inactive | – | inactive | 27.4 µM (active) | inactive | inactive |
| O=NN1CCCCCC1 | inactive | inactive | inactive | inactive | inactive | inactive | inactive | inactive | inactive | inactive | inactive | inactive | inactive | inactive | inactive | inactive | inactive | inactive |
| COC(=O)C(Cl)C(=O)OC | inactive | inactive | inactive | inactive | inactive | inactive | inactive | inactive | inactive | – | inactive | inactive | inactive | – | inactive | inactive | inactive | inactive |
| Cn1cc[n+](C)c1 (tested in a mixture with another compound) | inactive | inactive | inactive | inactive | inactive | inactive | inactive | inactive | inactive | inactive | inactive | inactive | inactive | – | inactive | inactive | inactive | inactive |
| CCCCNP(N)(N)=S | inactive | inactive | inactive | inactive | inactive | inactive | inactive | inactive | inactive | inactive | inactive | inactive | inactive | inactive | – | inactive | inactive | inactive |
| O=C(O)c1ccccc1C(=O)Nc1cccc2ccccc12 | inactive | inactive | inactive | inactive | inactive | inactive | inactive | inactive | inactive | inactive | inactive | inactive | inactive | inactive | inactive | 38.6 µM (active) | inactive | inactive |
| O=C1C(Cl)C(CCl)CN1c1cccc(C(F)(F)F)c1 (stereo not drawn) | inactive | inactive | 30.6 µM (active) | 0.864 µM (active) | inactive | inactive | inactive | inactive | inactive | – | inactive | inactive | inactive | inactive | inactive | 24.3 µM (active) | inactive | inactive |
